# Rows were chosen to be rich in hits. Some 22% of all compounds tested hit in one or more screens of this group.
# CYP2C19 act – human CYP2C19 activators, primary screen, biochemical, luminescence | recombinant CYP2C19, luciferin-H EGE luminescence; hits give high values; 0 = fully inhibited enzyme, 1 = untreated enzyme | activation factor at 5 µM | 96,000 tested, under 10 active;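 active means activation factor of at least 2 at 5 µM in the primary screen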;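 further: 0 = wells with 2.5 mM tranylcypromine and 1 = vehicle-only wells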
# CYP2C9 inhib – blockers of cytochrome P450 2C9 activity – biochemical, luminescence, ADME assay, primary screen | P11712 | CYP2C9 Supersomes, luciferin-H conversion | inhibition, % at 5 µM | 96,000 tested, 20% active;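 active means blocking of liver enzyme CYP2C9 beyond about 50% at 5 µM, limit read from the data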
# Target sequence (P11712 whole entry, looked up): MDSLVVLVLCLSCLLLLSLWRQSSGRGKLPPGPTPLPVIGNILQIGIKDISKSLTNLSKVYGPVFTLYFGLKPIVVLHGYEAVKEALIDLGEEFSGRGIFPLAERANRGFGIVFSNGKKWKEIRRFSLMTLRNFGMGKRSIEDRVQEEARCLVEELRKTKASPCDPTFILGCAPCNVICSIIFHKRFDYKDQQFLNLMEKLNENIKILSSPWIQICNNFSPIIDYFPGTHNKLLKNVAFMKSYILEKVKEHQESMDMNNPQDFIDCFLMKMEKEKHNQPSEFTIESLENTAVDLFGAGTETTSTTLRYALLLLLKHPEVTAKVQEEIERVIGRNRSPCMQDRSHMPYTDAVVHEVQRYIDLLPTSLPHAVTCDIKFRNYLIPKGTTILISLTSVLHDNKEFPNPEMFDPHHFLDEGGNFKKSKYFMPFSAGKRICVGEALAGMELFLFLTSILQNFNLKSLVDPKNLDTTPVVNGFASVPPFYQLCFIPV
# CYP2C9 activ – human CYP2C9 activators, primary screen, biochemical, luminescence. Cytochrome P450 2C9 (Homo sapiens), P11712. activation factor at 5 µM. 96,000 tested, 1.4% active. recombinant CYP2C9, luciferin-H conversion; hits give high values; factor 1 = untreated enzyme, 0 = blocked. AID 1024, 2008;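 active means activation factor of 2 or more for CYP2C9 at a 5 µM dose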;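 further: 0 = sulfaphenazole-blocked wells and 1 = vehicle-only wells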
# CYP2C19 inhib – blockers of cytochrome P450 2C19 activity – biochemical, luminescence, ADME assay, primary screen. P33261. CYP2C19 Supersomes, luciferin-H EGE luminescence, 30 min. inhibition, % at 5 µM. 96,000 tested, 21% active;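 active means CYP2C19 inhibition above a set limit at 5 µM in the primary screen, cut at about 50% in these data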;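 further: plate controls were negative control wells for no effect and 2.5 mM tranylcypromine positive control for full effect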
# Measles CPE – compounds protecting cells from measles virus cytopathic effect, primary screen, measles RdRp inhibitor project, single point, MLSMR library, absorbance. 140,000 tested, 1.5% active. Measles virus-infected cells, CPE protection. protection (pct of control), % at 4 µM; in the data active means protection mostly above about 24%, no sharp cut-off; inactive means mostly below about 26%
# Active calls of the source: *; nt = no result shown.
SMILES,CYP2C19 act,CYP2C9 inhib,CYP2C9 activ,CYP2C19 inhib,Measles CPE
CCCc1cc(=O)[nH]c(/N=C(/NC(=O)C(C)N2C(=O)c3ccccc3C2=O)Nc2ccccc2)n1 (stereo not drawn),1,62*,0.4,1,20
CCOc1cc(-c2noc(CCC(=O)Nc3cccnc3)n2)ccc1OC,0.9,4,1,12,10
Cc1nc(Sc2ccccc2)c(C#N)cc1-c1ccccc1,0.4,70*,0.3,58*,2
CCCCn1nnnc1SCC(=O)Nc1ccc(N(C)C)cc1,0.5,21,0.8,53*,9
O=C(COc1ccc(Br)cc1)c1ccc2c(c1)CCCC2,0.5,-62,1.6,52*,51
CCc1ccccc1NC(=O)CN(C)C(=O)CSc1nnc(Nc2ccc(C)cc2)s1,nt,nt,nt,nt,16
NC(=O)c1ccccc1NC(=O)Nc1cccc(Cl)c1,0.9,7,0.9,12,14
O=C(c1ccccc1)N1CCN(C2CCCCC2)CC1,nt,nt,nt,nt,10
NC(=O)N/N=C/c1ccc(N2CCOCC2)s1,nt,nt,nt,nt,10
O=CN1CCc2scc[n+]2-c2ccccc21,nt,nt,nt,nt,10
CC1(C)C([N+](=O)[O-])C(c2ccc(O)cc2)NC(c2ccc(O)cc2)C1[N+](=O)[O-] (stereo not drawn),nt,nt,nt,nt,8
CCOC(=O)CC1=C(C(=O)OCC)C(c2ccc(OC)cc2OC)C(C#N)=C(N)O1 (stereo not drawn),0.5,64*,0.4,49,22
Nc1nc(-c2cccnc2)nn1C(=O)COc1ccccc1,1.1,-10,1.1,-10,12
O=C(C1CCCN1S(=O)(=O)c1cccc2cccnc12)N1CCc2ccccc2C1 (stereo not drawn),0.8,15,0.8,20,17
Cc1ccc(-n2nnnc2SCC(=O)c2cc(C)n(CC3CCCO3)c2C)cc1 (stereo not drawn),0.6,-13,1.1,42,20
CCOC(=O)Cc1csc(NC(=O)CSc2nnc(C)n2C)n1,1,0,1,-5,5
COc1ccc(Cn2nnnc2C(c2ccncc2)N2CCOCC2)cc1 (stereo not drawn),0.1,78*,0.2,90*,25
Cc1nc2ccc(NC(=O)N3CCCCC3)cc2s1,0.9,-3,1,14,10
O=c1c(-c2cccc3ccccc23)[n+]([O-])c2ccccc2n1O,1.1,75*,0.3,-10,14
Cc1ccc(F)cc1NC(=O)C1CCN(c2cnccn2)CC1,0.6,5,1,44,6
Cc1cccc(OCC(=O)Nc2ccc3c(c2)OCCO3)c1,0.3,58*,0.4,70*,12
Cc1cccc(Nc2nc(N)nc(CN3CCN(C)CC3)n2)c1,1.2,96*,0,-18,5
CCN(CCCNC(=O)c1[nH]c(C)c(C(C)=O)c1C)c1cccc(C)c1,0.5,50,0.5,53*,7
CCOC(=O)C1CCCCN1Cc1cccc(OC)c1OC (stereo not drawn),0.7,27,0.7,30,2
COc1ccccc1OCCSc1nnc(C)n1-c1ccccc1,0.2,-42,1.4,77*,14
SMILES,CYP2C19 act,CYP2C9 inhib,CYP2C9 activ,CYP2C19 inhib,Measles CPE
CCC(CC)C(=O)Nc1cc(C(=O)OC)ccc1C(=O)OC,nt,nt,nt,nt,13
CC(=O)c1sc(NC(=O)C(C)(C)C)nc1C,nt,nt,nt,nt,21
O=C(CSc1nc(N2CCCCC2)nc(N2CCCCC2)n1)Nc1nccs1,0.8,67*,0.3,15,8
CCCCCCCCOC(=O)CCn1[nH]c(=O)c2ccccc2c1=O,0.4,66*,0.3,61*,6
COc1ccccc1NC(=O)CN1C(=O)C(C)SC(C)C1=O (stereo not drawn),nt,nt,nt,nt,21
COc1ccc(C2Oc3ccccc3N2C(C)=O)cc1 (stereo not drawn),0.4,69*,0.3,64*,23
CCCCNC(=O)c1c(O)c2cccc3c2n(c1=O)CCC3,1.1,-15,1.1,-5,12
CCOC(=O)c1cn(Cc2c(C)c(C)c(C)c(C)c2C)nn1,nt,nt,nt,nt,16
Cc1ccccc1NC1=C(Cl)C(=O)OC1OC(C)C (stereo not drawn),0,30,0.7,96*,6
C=C(C)COc1ccc(-c2[nH]ncc2Oc2ccccc2OC)c(O)c1,0.4,85*,0.2,61*,10
C=CCn1c(CC(=O)OC)csc1=Nc1ccc(C(C)=O)cc1,0.2,43,0.6,78*,15
COc1ccc(/C=N/NC(=O)c2nn(-c3ccc(Cl)cc3)c(=O)c3c(N)scc23)cc1,0.9,48,0.5,8,12
O=C(c1cc2c(s1)-c1ccccc1OC2)N1CCCC1,0.6,3,1,40,4
COc1ccc(S(=O)(=O)N2CCN(C(=O)[C@@H]3CCC(=O)N3C3OC(=O)c4ccccc43)CC2)cc1 (stereo partly drawn),0.9,7,0.9,5,7
C=CCn1c(SCc2ccccc2C#N)nnc1-c1ccccc1O,0,9,0.9,98*,11
CCOc1ccccc1C(=O)Nn1c(C2CCC2)nc2ccccc2c1=O,0.8,49,0.5,17,8
O=C(Nc1cccc2nsnc12)c1cccnc1,nt,nt,nt,nt,12
Cc1cccc(OCc2nnc(SCc3cc(=O)[nH]c4ccccc34)n2-c2ccccc2)c1,nt,nt,nt,nt,18
CN(c1ccccc1)S(=O)(=O)c1ccc(NC(=O)c2ccccc2)cc1,nt,nt,nt,nt,1
Cc1ccc(C(=O)CCC2CCCCC2=O)cc1 (stereo not drawn),0.2,42,0.6,84*,25
Cc1cc(C)c2c(c1)NC(=O)C2(O)CC(=O)c1cccs1 (stereo not drawn),0.5,-32,1.3,54*,35
O=C(CN1C(=O)NC2(CCCC2)C1=O)N1CCN(C(=O)c2ccco2)CC1,1.2,-12,1.1,-18,6
CC(=O)c1ccc(NS(=O)(=O)c2cccc(C)c2)cc1,0,95*,0,99*,41*
Cc1nnc(-c2ccccc2)c[n+]1[O-],1.3,-35,1.4,-27,14
CCOC(=O)CNC(=O)CSc1nnc(-c2cccc(C)c2)n1-c1ccc(OC)cc1,0.3,31,0.7,69*,3
COC(=O)c1ccc(NC(=S)Nc2ccc3ccccc3c2)cc1,1,2,1,0,22
CCOc1cc(CNc2ncc(-c3ccc(OC)cc3)n2C)ccc1O,0.4,47,0.5,59*,7
Nc1nn(S(=O)(=O)c2cccc3nsnc23)cc1-c1ccc(Br)cc1,0,100*,0,100*,7
